According to PubChem BioAssay (NCI):
About 79,000 compounds went through this panel and 15% of them were active in at least one assay; those are over-represented in the sample as a whole. A number with no mark means an inactive call. Active and inactive are the calls of the source. Rule as the data show it: active = growth inhibition above about 70%; inactive = the rest.

Legend:
[1] = NCI Yeast Anticancer Drug Screen. Data for the rad50 strain (AID 155);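 also: 0% = growth of vehicle-only cultures of the same strain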; details: S. cerevisiae rad50 strain growth inhibition, active compounds read high
Summary of the method: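 Readout: growth inhibition relative to vehicle-treated cultures. Compound exposure was carried out in a genetically defined yeast strain deficient in DNA damage repair.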

[2] = NCI Yeast Anticancer Drug Screen. Data for the mec2-1 strain (AID 157); details: S. cerevisiae mec2-1 strain, active compounds read high
Summary of the method: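 Readout is yeast growth inhibition, normalised to vehicle-treated controls, in the mec2-1 strain exposed to compound.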

[3] = NCI Yeast Anticancer Drug Screen. Data for the sgs1 mgt1 strain (AID 161);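 also: 0% = growth of cultures given vehicle only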; details: S. cerevisiae sgs1 mgt1 strain, active compounds read high
Summary of the method: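 Percent growth inhibition was derived by comparing compound-exposed mutant yeast with vehicle-exposed cultures. The strain carries alterations in DNA damage repair.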

[4] = NCI Yeast Anticancer Drug Screen. Data for the cln2 rad14 strain (AID 165);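 also: 0% = growth equal to vehicle treated cultures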; details: S. cerevisiae cln2 rad14 strain, active compounds read high
Summary of the method: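 Relative to vehicle controls, growth inhibition of compound-treated cln2 rad14 yeast was recorded.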

[5] = NCI Yeast Anticancer Drug Screen. Data for the bub3 strain (AID 167); details: S. cerevisiae bub3 mutant strain, active compounds read high
Summary of the method: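 Readout: yeast growth inhibition, expressed relative to vehicle-only wells. The test organism is a mutant strain from a panel with lesions in DNA repair or checkpoint genes.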

[6] = NCI Yeast Anticancer Drug Screen. Data for the mlh1 rad18 strain (AID 175); details: S. cerevisiae mlh1 rad18 strain growth inhibition, active compounds read high
Summary of the method: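 Test agents were incubated with a yeast strain of defined genotype (DNA damage repair defect). Inhibition of growth was derived by comparison with vehicle-exposed cultures.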

[7] = at 5.0 µM (retest, dose inferred, filed as 0.5)
[8] = at 50.0 µM (retest, dose inferred, filed as 5.0)

| Compound | growth inhibition [1, 7] | growth inhibition [1, 8] | growth inhibition ([1]; at 50.0 µM) | growth inhibition [2, 7] | growth inhibition [2, 8] | growth inhibition ([2]; at 50.0 µM) | growth inhibition [3, 7] | growth inhibition [3, 8] | growth inhibition ([3]; at 50.0 µM) | growth inhibition [4, 7] [%] | growth inhibition [4, 8] | growth inhibition ([4]; at 50.0 µM) | growth inhibition [5, 7] | growth inhibition [5, 8] | growth inhibition ([5]; at 50.0 µM) | growth inhibition [6, 7] | growth inhibition [6, 8] | growth inhibition ([6]; at 50.0 µM) |
| --- | --- | --- | --- | --- | --- | --- | --- | --- | --- | --- | --- | --- | --- | --- | --- | --- | --- | --- |
| O=C1c2ccccc2Cc2cc(O)ccc21 | 29% | 94% (active) | 47.5% | 13% | 92% (active) | 48.4% | 8% | 91% (active) | 45% | 4 | 88% (active) | 82.5% (active) | 2% | 89% (active) | 88.6% (active) | 10% | 92% (active) | 91.3% (active) |
| Cc1c2cc[n+](C)cc2c(C)c2c1[nH]c1ccc(Cl)cc12 | 43% | 97% (active) | 90.2% (active) | 28% | 99% (active) | 92.4% (active) | 48% | 99% (active) | 93% (active) | 35 | 98% (active) | 92.1% (active) | 42% | 99% (active) | 91.6% (active) | 51% | 99% (active) | 91% (active) |
| O=P1(O)c2ccccc2CS(=O)(=O)Cc2ccccc21 | 34% | 31% | 21.4% | 21% | 24% | -11.1% | 26% | 53% | -24.2% | 16 | 29% | -13.2% | 16% | 46% | -19.8% | 35% | 43% | -42.8% |
| O=[N+]([O-])c1ccc2nc(Nc3ccccc3)c(Nc3ccccc3)nc2c1 | -18% | 91% (active) | 74.1% (active) | 1% | 95% (active) | 77.8% (active) | -1% | 93% (active) | 63.9% | 24 | 93% (active) | 70.5% (active) | 15% | 93% (active) | 72.2% (active) | -6% | 93% (active) | 73% (active) |
| C1=C(c2ccccc2)C(=Nc2ccccc2)SC1=Nc1ccccc1 | 52% | 100% (active) | 99% (active) | 46% | 100% (active) | 99.5% (active) | 32% | 99% (active) | 99.5% (active) | 33 | 99% (active) | 99.3% (active) | 53% | 99% (active) | 99% (active) | 38% | 99% (active) | 99.5% (active) |
| C=C1CC(O)C2C(C[Se]c3ccccc3)C(=O)O[C@@H]2C2C(=C)[C@@H](O)CC12 (stereo not given in full) | -3% | 27% | 46.4% | 1% | 36% | 52.1% | 0% | 43% | 29.6% | -5 | 5% | -13.3% | -9% | 11% | 30.2% | -2% | 30% | 70.7% (active) |
| COc1cccc2c1C(=O)c1c(O)c3c(c(O)c1C2=O)CC(O)(C(C)=O)CC3OC1CC(NCC2(O)OCC(O)C(O)C2O)C(O)C(C)O1 (stereo not given) | 54% | 98% (active) | 85.2% (active) | 33% | 98% (active) | 86.5% (active) | 38% | 98% (active) | 79.8% (active) | 38 | 94% (active) | 73.3% (active) | 27% | 98% (active) | 83.2% (active) | 62% | 97% (active) | 87.9% (active) |
| CC1(CO)CCCC2(C)C1CCC1CC3C=CC12C1C(=O)OC(=O)C31 (stereo not given) | 41% | 79% (active) | 84.1% (active) | 25% | 77% (active) | 61.2% | 12% | 86% (active) | 24.6% | 30 | 82% (active) | 27.8% | 23% | 89% (active) | 62.2% | 36% | 88% (active) | 79.5% (active) |
| Clc1ccc2ccc3cccnc3c2n1 | 9% | 95% (active) | -38.5% | 7% | 97% (active) | -9.5% | 0% | 86% (active) | -13.2% | -4 | 92% (active) | 7.9% | -7% | 98% (active) | 20.4% | 3% | 94% (active) | -25.1% |
| COc1ccc2ccccc2c1Cc1c(OC)ccc2ccccc12 | -2% | 98% (active) | -11.7% | -2% | 98% (active) | 8.65% | -2% | 98% (active) | -2.7% | -15 | 98% (active) | 7.65% | -5% | 98% (active) | -6.35% | 0% | 98% (active) | 9.35% |
| CC1=CC(=O)c2c(O)c3c(c(O)c2C1=O)C1C(O)C(C3=O)C23C(=O)c4c(O)c(C)cc(O)c4C(O)=C2C(=O)CC(O)C13 (stereo not given) | -27% | 93% (active) | 91.5% (active) | 7% | 98% (active) | 93.3% (active) | -21% | 96% (active) | 92.7% (active) | 14 | 97% (active) | 91.3% (active) | 12% | 97% (active) | 91.1% (active) | 9% | 96% (active) | 91.8% (active) |
| O=C1CCC(Cc2ccc(Br)cc2)C(=O)N1 (stereo not given) | -4% | 7% | -11.7% | -4% | 1% | 7.2% | 19% | 96% (active) | 93.7% (active) | -3 | 3% | -77.2% | -6% | -1% | -54% | -6% | 5% | -2.1% |
| COc1ccc(N=Cc2cc(Br)cc(Br)c2O)cc1.COc1ccc(N=Cc2cc(Br)cc(Br)c2O)cc1.[Co] | 79% (active) | 75% (active) | 74% (active) | 80% (active) | 88% (active) | 79.6% (active) | 90% (active) | 85% (active) | 90.6% (active) | 48 | 66% | 52.7% | 86% (active) | 59% | 62.6% | 97% (active) | 78% (active) | 80.8% (active) |
| O=C1OC(c2ccccc2)N/C1=C\c1ccc2c(c1)OCO2 (stereo not given) | 34% | 53% | -45.7% | 17% | 20% | -53.1% | 22% | 24% | -8.55% | 11 | 21% | 3.55% | 22% | 19% | -14.7% | 18% | 26% | -6.95% |
| CCOC(=O)c1c(O)c(C)c(=O)n2c1[nH]c1cc(C)c(C)cc12 | -1% | 12% | -6.75% | 10% | 33% | -6.85% | 12% | 29% | -6.5% | -4 | 2% | -21.3% | -6% | 14% | -43.9% | -4% | 38% | -10.6% |
| FC(F)(F)c1cccc(Nc2ccc3cnc4ccccc4c3c2)c1 | 6% | 92% (active) | 94.7% (active) | -19% | 97% (active) | 95.2% (active) | -1% | 97% (active) | 96.6% (active) | -5 | 95% (active) | 92.5% (active) | -2% | 95% (active) | 95.2% (active) | 17% | 95% (active) | 93.3% (active) |
| N#CC(C(=O)C(=O)Nc1ccc(Cl)cc1)c1c(Cl)cccc1Cl (stereo not given) | 12% | 1% | 56.2% | 7% | 11% | 7.5% | 24% | 8% | 28.8% | 18 | 10% | -22.4% | 27% | 6% | 8.2% | 14% | 3% | 24.9% |
| CCCCCCCCCCCC(=O)NC(CCC(=O)O)C(=O)O (stereo not given) | 4% | -2% | -6.05% | -19% | -12% | -8% | -3% | -1% | 5.95% | -5 | -9% | 49.4% | -7% | 0% | -2.15% | -18% | -8% | 5.1% |
| COc1cc(Br)c(CC(NC=O)c2ccc3c(c2)OCO3)cc1OC (stereo not given) | -4% | 81% (active) | 62.5% | -3% | 74% (active) | 66.3% | -5% | 95% (active) | 36.5% | 4 | 95% (active) | 57.4% | 3% | 98% (active) | 96.3% (active) | -1% | 81% (active) | 56.5% |
| O=C1c2ccccc2-c2ccc(N3C(=O)C4CCCCC4C3=O)cc21 (stereo not given) | -5% | 95% (active) | -31.3% | -4% | 96% (active) | 5.4% | -4% | 96% (active) | -9.15% | -8 | 95% (active) | -36.8% | 41% | 95% (active) | 74.9% (active) | -4% | 94% (active) | -26.2% |
